Laboratory results taken from the supplement of paper PMC12067926.
Unmarked numbers belong to inactive results.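 Rule for the calls: active = growth AUC significantly below the DMSO wells by Dunnett test; inactive = the rest.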

Key:
Experiment in all cases: relative growth (AUC of 72 h growth curve relative to DMSO control, dAUC) (ratio); higher = more growth (less inhibition), active = hit call of the paper
Conditions in all cases: 20 µM
[1] = system: Prolinoborus 1 (Prolinoborus fasciculus)
Outline: (§1)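 Bacterial isolates from Icelandic stream sediments and Silwood Park soil, plus whole sediment communities, were grown to carrying capacity in Luria–Bertani medium, then diluted 1:100 into 96-well plates with each chemical at 20 µM (1% DMSO). A600 was read hourly for 72 h on a plate reader, with brief shaking before each read. Relative growth (dAUC) is the spline-integrated area under the growth curve, averaged over three biological replicates and divided by the mean of the DMSO controls.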

[2] = system: Pseudomonas 1 (Pseudomonas baetica)
Outline: as §1

[3] = system: Pseudomonas 2 (Pseudomonas vancouverensis)
Outline: as §1

[4] = system: Pseudomonas 3 (Pseudomonas mandelii)
Outline: as §1

[5] = system: Pseudomonas 4 (Pseudomonas peli)
Outline: as §1

[6] = system: Pseudomonas 5 (Pseudomonas baetica)
Outline: as §1

[7] = system: Pseudomonas 6 (Pseudomonas sp.)
Outline: as §1

[8] = system: Rhizobium 1 (Rhizobium herbae)
Outline: as §1

[9] = system: Serratia 1 (Serratia sp. 2015-2462-01)
Outline: as §1

[10] = system: Sphingomonas 2 (Sphingomonas sp.)
Outline: as §1

Row | SMILES | relative growth [1] | relative growth [2] | relative growth [3] | relative growth [4] | relative growth [5] | relative growth [6] | relative growth [7] | relative growth [8] | relative growth [9] | relative growth [10]
1 | CC1(C)C(C=C(Cl)Cl)C1C(=O)OCc1cccc(Oc2ccccc2)c1 (stereo not given) | 0.985 | 1.13 | 0.97 | 1 | 0.979 | 1.05 | 1.13 | 0.958 | 0.964 | 1.02
2 | COC(=O)NC(=S)Nc1ccccc1NC(=S)NC(=O)OC | 0.975 | 1.04 | 0.969 | 0.99 | 0.95 | 1.06 | 1.14 | 0.959 | 0.987 | 1.01
3 | COCC(=O)N(c1c(C)cccc1C)C(C)C(=O)OC (stereo not given) | 0.923 | 1.06 | 1.01 | 1 | 0.995 | 1.02 | 1.03 | 0.907 | 0.994 | 1.05
4 | O=C(O)c1nc(Cl)ccc1Cl | 0.949 | 1 | 0.984 | 1 | 0.969 | 0.971 | 1.03 | 1.05 | 0.977 | 0.931
5 | N#Cc1c(Cl)c(Cl)c(Cl)c(C#N)c1Cl | 1.04 | 0.975 | 0.972 | 0.967 | 1 | 1.01 | 1.1 | 0.17 (active) | 0.92 | 0.0279 (active)
